TDP1 cell CPT: growth inhibition of DT40 Tdp1-/-;hTDP1 cells with camptothecin (screen for TDP1 inhibitors) | chicken DT40 Tdp1-/-;hTDP1 cells + 20 nM CPT, ATP luminescence, 48 h | AID 686979 | 12% of 420,000 active | Potency, µM (doses to about 46.2 µM), for inactives: top-dose activity change, negative = growth inhibition, usual class: inhibitors; further: on the % scale 0 is the no-effect control and ±100 the full control effect; nearly all actives have a fitted effect of over 55% in size
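Cell growth measured by CellTiter-Glo luminescence after a minimum 48 h, 37 C compound exposure with 20 nM CPT in Tdp1-knockout DT40 cells stably expressing hTDP1, seeded 400/well; qHTS titration format.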
TDP1 block: inhibitors of human tyrosyl-DNA phosphodiesterase TDP1. recombinant TDP1, AlphaScreen DNA substrate cleavage. AID 485290. 0.28% of 350,000 active. Potency, µM (highest dose often 130 µM), for inactives: at the highest dose activity change, negative = inhibition, hits mostly inhibitors; further: on the % scale 0 is the no-effect control and ±100 the full control effect; nearly all actives have a fitted effect of over 40% in size
Target sequence (Q9NUW8 whole entry, looked up): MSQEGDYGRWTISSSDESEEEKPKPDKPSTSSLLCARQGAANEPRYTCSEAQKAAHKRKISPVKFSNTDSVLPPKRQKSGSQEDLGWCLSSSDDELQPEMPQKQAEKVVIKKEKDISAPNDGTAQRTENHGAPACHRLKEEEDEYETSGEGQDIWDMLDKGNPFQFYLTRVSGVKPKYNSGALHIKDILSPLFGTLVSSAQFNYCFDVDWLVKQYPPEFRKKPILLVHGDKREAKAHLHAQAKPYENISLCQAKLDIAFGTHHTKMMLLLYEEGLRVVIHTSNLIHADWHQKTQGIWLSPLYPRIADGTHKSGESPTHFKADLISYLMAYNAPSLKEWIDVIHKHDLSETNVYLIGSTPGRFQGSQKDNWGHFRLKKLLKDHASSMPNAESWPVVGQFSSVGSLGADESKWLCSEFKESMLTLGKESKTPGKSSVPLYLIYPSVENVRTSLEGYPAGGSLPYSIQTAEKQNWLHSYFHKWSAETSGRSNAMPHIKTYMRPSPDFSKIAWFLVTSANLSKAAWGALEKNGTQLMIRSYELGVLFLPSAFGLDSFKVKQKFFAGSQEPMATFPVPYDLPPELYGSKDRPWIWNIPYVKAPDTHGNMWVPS
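Compounds were preincubated with Tdp1 (1 nM final) for 15 min at room temperature before substrate (15 nM final) started a 5 min reaction; beads (10 ug/ml final) were then added for 10 min before AlphaScreen detection.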
TDP1 cell noCPT: qHTS for Inhibitors of human tyrosyl-DNA phosphodiesterase 1 (TDP1): qHTS in cells in absence of CPT. DT40 Tdp1-/- hTDP1 cells, no CPT, ATP luminescence, 48 h. Potency, µM (titrated, usually from 46.2 µM), inactives show at the highest dose activity change, negative = growth inhibition, most hits filed as inhibitors. 15% of 420,000 active; further: on the % scale 0 is the no-effect control and ±100 the full control effect; nearly all actives have a fitted effect of over 55% in size
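Seeded 400 DT40-hTDP1 cells/well (vehicle DMSO, no 20 nM CPT); pinned compounds; ≥48 hr at 37 °C; CellTiter-Glo luminescence as viability measure.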
ClpP mod: qHTS Assay for Activators of ClpP; AID 651965, 2013; purified B. subtilis ClpP, FRET peptide cleavage, 20 min; ATP-dependent Clp protease proteolytic subunit (Bacillus subtilis (strain 168)), P80244; Potency, µM (top dose mostly 57.5 µM), without a hit: at the highest dose activity change, negative = active; 1.9% of 340,000 active; active means well fitted falling curve with a large enough effect; inconclusive means small, poorly fitted or top-dose-only effect; inactive means no such curve, though single readings can be large or run the other way; further: the source files actives as falling curves though it sought activators and does not explain the sign; nearly all actives have a fitted effect of over 65% in size
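Purified B. subtilis ClpP, 10 microg/mL final in Tris/HCl pH8 with KCl, BSA, glycerol and Tween-20, cleaved an Abz/nitrotyrosine-quenched decapeptide. Fluorescence (ex 320, em 430) was read at 0 and 20 min at room temperature. Delta was normalized to 5.8 microM ADEP and DMSO/no-enzyme controls.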
* = called active by the depositor; ! = not active in a repeat; [ ] = remark or other dose. Compounds with a hit are over-represented: about 17% of the library has one in this group of screens. Unless noted, the call rests on the fitted dose curve; in most records, active means well fitted curve in the direction sought with a large enough effect; inconclusive means small, poorly fitted or top-dose-only effect, or another doubt; inactive means no such curve, though single readings can be large; an effect the other way counts as inactive or inconclusive. Potency means the concentration at half of the fitted maximal effect.

What do the screens show for `Cc1ccc(NS(=O)(=O)c2cccc(C(=O)O)c2)cc1C`?
TDP1 block: 2.8%

Results for Fc1cccc(Cc2c(-c3ccco3)nc3c4ccccc4ccn23)c1 ?
TDP1 cell CPT: 6.51µM*; TDP1 cell noCPT: 6.51µM*; ClpP mod: 5.4%

How did CCN(CC)c1ccc(C(=O)N/N=C(\C)c2ccc(O)cc2)cc1 do in these assays?
TDP1 cell CPT: -24.2%; TDP1 block: 6.7%; TDP1 cell noCPT: inconclusive; ClpP mod: -3.2%

How did CCC(ONc1ccccc1C(F)(F)F)(C(=O)NN(C)C)c1ccccc1 (configuration not stated) do in these assays?
TDP1 cell CPT: inconclusive; TDP1 block: 3.7%; TDP1 cell noCPT: -29.7%; ClpP mod: -3.2%

How did Cc1ccccc1-c1nc(CS(=O)(=O)CC(=O)Nc2c(C)cccc2C)c(C)o1 do in these assays?
TDP1 cell CPT: inconclusive; TDP1 block: 4.6%; TDP1 cell noCPT: 18.4µM*; ClpP mod: -18.4%

How did Cc1cc(Cl)ccc1NC(=S)NCc1ccc(Cl)cc1 do in these assays?
TDP1 cell CPT: inconclusive; TDP1 block: -2.6%; TDP1 cell noCPT: 23.1µM*; ClpP mod: -1.0%

How did CSc1cccc(Nc2cc(C(=O)NC3CCCCC3)c3ccccc3n2)c1 do in these assays?
TDP1 cell CPT: inconclusive; TDP1 block: -7.0%; TDP1 cell noCPT: -25.1%; ClpP mod: -6.1%

What do the screens show for `CC1Cc2ccccc2N1C(=O)CSc1nc2cc3c(cc2cc1C#N)OCO3` (configuration not stated)?
TDP1 cell CPT: inconclusive; TDP1 block: 0.0%; TDP1 cell noCPT: inconclusive; ClpP mod: -5.6%

What do the screens show for `CCOc1ccc2nc(NC(=O)CSc3nc4c(c(=O)n(C)c(=O)n4C)n3C(C)C)sc2c1`?
TDP1 cell CPT: 23.1µM*; TDP1 block: 0.0%; TDP1 cell noCPT: 14.6µM*; ClpP mod: -0.2%

Results for CCCCc1c(C)nc2c(-c3ccc(OC)cc3)c(C)[nH]n2c1=O ?
TDP1 cell CPT: 16.4µM*; TDP1 block: 7.1%; TDP1 cell noCPT: 10.3µM*; ClpP mod: -3.9%

How did COC(=O)c1ccc(NS(=O)(=O)c2cc(-c3cc(C)no3)ccc2OC)cc1 do in these assays?
TDP1 cell CPT: 3.66µM*; TDP1 block: 3.1%; TDP1 cell noCPT: 2.91µM*; ClpP mod: 2.9%

What do the screens show for `CCc1nn2c(=O)cc(COc3ccc(/C=C(\C#N)C(=O)Nc4ccc(C)cc4)cc3)nc2s1`?
TDP1 cell CPT: -6.8%; TDP1 block: -1.3%; TDP1 cell noCPT: 11.0%; ClpP mod: -0.7%

How did Cc1ccc(C(=O)NC(=C(Cl)Cl)S(=O)(=O)c2ccc(Cl)cc2)cc1 do in these assays?
TDP1 cell CPT: inconclusive; TDP1 block: 7.2%; TDP1 cell noCPT: 18.4µM*; ClpP mod: -1.2%

Results for CC1=Nc2cc(C(=O)NCCc3ccc(Cl)cc3)ccc2Sc2ccc(C)cc21 ?
TDP1 cell CPT: 6.51µM*; TDP1 block: 2.1%[12.3 µM]; TDP1 cell noCPT: 6.51µM*; ClpP mod: -2.0%

How did O=C(Cc1cccs1)Nc1nc2ccccc2s1 do in these assays?
TDP1 cell CPT: inconclusive; TDP1 block: 3.9%; TDP1 cell noCPT: 14.6µM*; ClpP mod: -1.5%

What do the screens show for `COc1cc2nc(Nc3cccc(F)c3)nc(N)c2cc1OC`?
TDP1 cell CPT: 11.6µM*; TDP1 block: 0.0%; TDP1 cell noCPT: 5.8µM*; ClpP mod: 31.6µM*!

What do the screens show for `O=C(NCc1ccc(F)cc1)c1ccc(CS(=O)(=O)c2ccc(Cl)cc2)o1`?
TDP1 cell CPT: inconclusive; TDP1 block: 7.0%; TDP1 cell noCPT: 16.4µM*; ClpP mod: -0.3%

What do the screens show for `Cc1ccc(S(=O)(=O)/C=C2\NC(=O)CS2)cc1`?
TDP1 cell CPT: -2.1%; TDP1 block: 8.7%; TDP1 cell noCPT: 10.0%; ClpP mod: -0.8%

Results for O=C(Cc1ccc(NC(=O)C2CCCN(C(=O)CCc3ccccc3)C2)cc1)Nc1cccc(C(=O)N2CCCCC2)c1 (configuration not stated) ?
TDP1 cell CPT: inconclusive; TDP1 cell noCPT: inconclusive; ClpP mod: 1.8%

Results for COc1ccc(CC(=O)Nc2cc(S(=O)(=O)N3CCCCC3)ccc2C)cc1 ?
TDP1 cell CPT: inconclusive; TDP1 block: -2.2%; TDP1 cell noCPT: 20.6µM*; ClpP mod: 1.1%

How did CCN1CCN(c2cc(C)c3cc(NC(=S)N(CC)CC)ccc3n2)CC1 do in these assays?
TDP1 cell CPT: inconclusive; TDP1 block: -2.3%; TDP1 cell noCPT: inconclusive; ClpP mod: -1.1%

Results for Cc1ccc(NC(=O)CCS(=O)(=O)c2cc(Br)cc3c2N(C(=O)C2CC2)CC3)cc1 ?
TDP1 cell CPT: 11.8%; TDP1 block: 7.5%; TDP1 cell noCPT: -0.3%; ClpP mod: -2.7%

How did COc1cccc(C=NNC(=S)NN=Cc2cccc(OC)c2OC)c1OC do in these assays?
TDP1 cell CPT: 4.61µM*; TDP1 cell noCPT: 4.11µM*

What do the screens show for `NC(=O)CSc1oc(-c2cccs2)nc1S(=O)(=O)c1ccc(Br)cc1`?
TDP1 cell CPT: -14.4%; TDP1 block: -2.9%; TDP1 cell noCPT: inconclusive; ClpP mod: -0.4%

Results for COCCCNc1ncnc2sc3c(c12)CCC(C)C3 (configuration not stated) ?
TDP1 cell CPT: inconclusive; TDP1 block: -7.5%; TDP1 cell noCPT: 23.1µM*; ClpP mod: -11.3%

Results for CCc1ccc(-c2cc(C)no2)cc1S(=O)(=O)Nc1cc(OC)c(OC)c(OC)c1 ?
TDP1 cell CPT: 16.4µM*; TDP1 block: 7.9%; TDP1 cell noCPT: 16.4µM*; ClpP mod: 0.0%

How did CN(CC(=O)Nc1ccccc1C(F)(F)F)C(=O)c1ccccc1Sc1ccccc1C#N do in these assays?
TDP1 cell CPT: 2.2%; TDP1 block: 0.6%; TDP1 cell noCPT: inconclusive; ClpP mod: -4.0%

Results for COc1cccc(C=NNc2nnc(NN=Cc3cccc(OC)c3OC)c3ccccc23)c1OC ?
TDP1 cell CPT: 23.1µM*; TDP1 cell noCPT: 20.6µM*; ClpP mod: inconclusive

How did Cc1ccc(NC(=O)N2CCc3cc(S(=O)(=O)N4CCC(C)CC4)ccc32)cc1C do in these assays?
TDP1 cell CPT: 6.3%; TDP1 block: 5.1%; TDP1 cell noCPT: -22.9%; ClpP mod: 35.1%

Results for CC1(C)Cc2c(cnn2-c2ccc(F)cc2)C(NC(=O)C2CCC2)C1 (configuration not stated) ?
TDP1 cell CPT: inconclusive; TDP1 block: 6.3%; TDP1 cell noCPT: inconclusive; ClpP mod: 5.5%

What do the screens show for `CCC(=O)N1CCc2cc(OC)c(OC)cc2C1COc1ccc(C(=O)OC)cc1` (configuration not stated)?
TDP1 cell CPT: inconclusive; TDP1 block: 1.1%; TDP1 cell noCPT: inconclusive; ClpP mod: -2.3%

What do the screens show for `CSCCC(NC(=O)COc1ccccc1)C(=O)N1CCN(c2ccccc2F)CC1` (configuration not stated)?
TDP1 cell CPT: 14.6µM*; TDP1 block: 0.0%; TDP1 cell noCPT: 23.1µM*; ClpP mod: 0.5%

High-throughput results: PubChem BioAssay, National Center for Advancing Translational Sciences (NCATS)
